Results published in PubChem BioAssay (NCI).
The panel holds about 83,000 compounds, 20% with a hit somewhere; the sample as a whole holds those more often.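 Values shown are percent growth following 48 h exposure of cells in 96-well plates to a single concentration of compound; below 10 was considered active.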 Activity calls are given as the source filed them.

Columns and labels:
Experiment in all cases: NCI-60 one-dose screen, 48 h (100 = growth as untreated, 0 = no growth, -100 = all killed)
Settings in all cases: 10 µM unless noted
NCI-H23 lung = test system: NCI-H23 lung
NCI-H226 lung = test system: NCI-H226 lung
NCI-H322M lung = test system: NCI-H322M lung
HOP-62 NSCLC = test system: HOP-62 NSCLC
NCI-H460 lung = test system: NCI-H460 lung
HOP-92 NSCLC = test system: HOP-92 NSCLC
NCI-H522 lung = test system: NCI-H522 lung
A549/ATCC NSCLC = test system: A549/ATCC NSCLC
786-0 renal = test system: 786-0 renal
COLO 205 colon = test system: COLO 205 colon

Measured: growth

Cc1ccc(N=C2CSc3nnc(-c4csc5c4CCCC5)n3N2)cc1
inactive: NCI-H23 lung 41% | NCI-H226 lung 69.5% | NCI-H322M lung 57.9% | HOP-62 NSCLC 27.9% | NCI-H460 lung 11.8% | HOP-92 NSCLC 67.7% | NCI-H522 lung 29% | A549/ATCC NSCLC 26.5% | 786-0 renal 32.3%
active: COLO 205 colon -4.99%

CC1(/C=N/NC(N)=S)NC(=O)NC1=O (stereo not given)
inactive: NCI-H23 lung 98% | NCI-H226 lung 95.1% | NCI-H322M lung 107% | HOP-62 NSCLC 78.5% | NCI-H460 lung 105% | HOP-92 NSCLC 92.5% | NCI-H522 lung 71.2% | A549/ATCC NSCLC 72.4% | 786-0 renal 105% | COLO 205 colon 98.7%

COc1ccc(Cl)c(Nc2nc3ccccc3nc2NS(=O)(=O)c2cccc(NC(=O)C(C)(C)N)c2)c1
active: HOP-92 NSCLC -1.2%
inactive: NCI-H23 lung 64.5% | NCI-H226 lung 71.4% | NCI-H322M lung 35.1% | HOP-62 NSCLC 39.4% | NCI-H460 lung 38% | NCI-H522 lung 49% | A549/ATCC NSCLC 32.4% | 786-0 renal 16.7% | COLO 205 colon 21.8%

c1cc(OCCN2CCCCC2)cc(-c2n[nH]c3ccc(-c4ncn[nH]4)cc23)c1
inactive: NCI-H23 lung 43.8% | NCI-H226 lung 61.6% | NCI-H322M lung 37.6% | HOP-62 NSCLC 60.6% | NCI-H460 lung 66% | HOP-92 NSCLC 44.8% | NCI-H522 lung 36.8% | A549/ATCC NSCLC 63.8% | 786-0 renal 79.9%
active: COLO 205 colon 6.03%

N#Cc1c(-c2ccc(C(F)(F)F)cc2)c(F)c(NCCC2CCC(O)C2)n2c1nc1ccccc12 (stereo not given)
inactive: NCI-H23 lung 72.5% | NCI-H226 lung 69.2% | NCI-H322M lung 58.5% | HOP-62 NSCLC 59.2% | NCI-H460 lung 42% | HOP-92 NSCLC 32.5% | NCI-H522 lung 65.7% | A549/ATCC NSCLC 52.8% | 786-0 renal 69.4% | COLO 205 colon 41.1%

CCc1ccc(C2=C(O)C(=O)C(c3ccc(CC)cc3)=C(O)C2=O)cc1
active: NCI-H23 lung -17.4% | NCI-H226 lung -3.98% | NCI-H322M lung -19.6% | HOP-62 NSCLC -12.8% | NCI-H460 lung -19.8% | HOP-92 NSCLC -47.9% | NCI-H522 lung -20.7% | A549/ATCC NSCLC -58.3% | 786-0 renal 0.0366% | COLO 205 colon 5.7%

Nc1cc(C(F)(F)F)c(-c2cc(N3CCOCC3)nc(N3CCOCC3)n2)cn1
active: NCI-H23 lung -11.8% | NCI-H226 lung -10.6% | NCI-H322M lung -18.3% | HOP-62 NSCLC -40.8% | NCI-H460 lung -12.9% | HOP-92 NSCLC -42.2% | NCI-H522 lung -51.7% | A549/ATCC NSCLC -44.8% | 786-0 renal -9.19% | COLO 205 colon -61.3%

Cc1ncc(-c2ccnc(Nc3ccc(S(C)(=O)=O)cc3)n2)n1C(C)C
active: NCI-H23 lung -33.8% | NCI-H226 lung 6.32% | NCI-H322M lung -10.8% | HOP-62 NSCLC -14% | NCI-H460 lung -17.2% | HOP-92 NSCLC -4.8% | NCI-H522 lung -24.9% | A549/ATCC NSCLC 1.7% | 786-0 renal 4.84% | COLO 205 colon -27.4%

N#Cc1c(-c2ccc(Cl)cc2)csc1NC(=O)Nc1cccc(C(F)(F)F)c1
active: NCI-H23 lung -8.85% | NCI-H460 lung 5.61% | HOP-92 NSCLC -4.85% | NCI-H522 lung -9.41% | COLO 205 colon -0.881%
inactive: NCI-H226 lung 17.6% | NCI-H322M lung 31.5% | HOP-62 NSCLC 18.4% | A549/ATCC NSCLC 11.4% | 786-0 renal 22.9%

COc1cnc2c(c1)C(=O)c1c-2n(CCCN2CCC(N)CC2)c(=O)c2cc([N+](=O)[O-])ccc12
inactive: NCI-H23 lung 38.4% | NCI-H226 lung 35.7% | NCI-H322M lung 52.8% | HOP-62 NSCLC 30.6% | NCI-H460 lung 11.2% | HOP-92 NSCLC 67.1% | NCI-H522 lung 42.2% | A549/ATCC NSCLC 23% | 786-0 renal 36.2% | COLO 205 colon 58.2%

O=C(Nc1cccc(Cl)c1)Nc1ncc(CCNc2ncnc3ccsc23)s1
inactive: NCI-H23 lung 30.6% | NCI-H226 lung 10.8% | NCI-H322M lung 55.5% | HOP-62 NSCLC 11.8% | NCI-H460 lung 20.1% | HOP-92 NSCLC 40.9% | NCI-H522 lung 13% | A549/ATCC NSCLC 14.9% | 786-0 renal 42.1%
active: COLO 205 colon -4.76%

CCOc1ccc(N=C(C)Nc2ccc(OCC)cc2)cc1
inactive: NCI-H23 lung 102% | NCI-H226 lung 110% | NCI-H322M lung 124% | HOP-62 NSCLC 109% | NCI-H460 lung 102% | HOP-92 NSCLC 81.9% | NCI-H522 lung 128% | A549/ATCC NSCLC 95.3% | 786-0 renal 104% | COLO 205 colon 102%

COc1ccc(COc2cc3oc(=O)c4cc(C(C)O)ccc4c3cc2OC)cc1 (stereo not given)
inactive: NCI-H23 lung 70.8% | NCI-H226 lung 55.4% | NCI-H322M lung 83.8% | HOP-62 NSCLC 36.9% | NCI-H460 lung 58.4% | HOP-92 NSCLC 55.2% | NCI-H522 lung 35.1% | A549/ATCC NSCLC 48.6% | 786-0 renal 62.4% | COLO 205 colon 49.3%

Cc1cc(Nc2nc(N[C@@H](C)c3ncc(F)cn3)ncc2Cl)n[nH]1
inactive: NCI-H23 lung 69.9% | NCI-H226 lung 46.8% | NCI-H322M lung 52.8% | HOP-62 NSCLC 60.3% | NCI-H460 lung 81.6% | HOP-92 NSCLC 108% | NCI-H522 lung 68.3% | A549/ATCC NSCLC 66.2% | 786-0 renal 73.8% | COLO 205 colon 44.1%

CCN(CC)CCCC(C)Nc1cc(-c2ccc(C(F)(F)F)cc2)c(C#N)c2nc3ccccc3n12 (stereo not given)
inactive: NCI-H23 lung 18.6% | NCI-H322M lung 38.9% | HOP-92 NSCLC 68.8% | NCI-H522 lung 13.1% | A549/ATCC NSCLC 17.1%
active: NCI-H226 lung -39.6% | HOP-62 NSCLC 6.94% | NCI-H460 lung -18.8% | 786-0 renal -83.3% | COLO 205 colon -44.6%

O=C(Cc1ccc(/C=C/C(=O)c2ncc[nH]2)cc1)Nc1ccc(Br)cc1
inactive: NCI-H23 lung 34.8% | NCI-H226 lung 46.5% | NCI-H322M lung 58.1% | HOP-92 NSCLC 77.4% | NCI-H522 lung 13.2% | A549/ATCC NSCLC 39.4% | COLO 205 colon 20.7%
active: HOP-62 NSCLC 3.97% | NCI-H460 lung -3.31% | 786-0 renal -27%

C=C1C[C@H](O)[C@H](Br)C(C)(C)[C@@]12CCC(C)=C(Cl)C2
active: A549/ATCC NSCLC 6.49% | COLO 205 colon -79.1%
inactive: NCI-H23 lung 12.9% | NCI-H226 lung 14.8% | NCI-H322M lung 40.3% | HOP-62 NSCLC 35.6% | NCI-H460 lung 13% | HOP-92 NSCLC 23.6% | NCI-H522 lung 15.7% | 786-0 renal 16.7%

COc1cnc2c(c1)C(=O)c1c-2n(CCCN2CCOCC2)c(=O)c2cc(Cl)ccc12
active: HOP-62 NSCLC 4.59% | NCI-H460 lung 3.15% | 786-0 renal -0.608% | COLO 205 colon 9.49%
inactive: NCI-H23 lung 20.6% | NCI-H226 lung 20.6% | NCI-H322M lung 31.3% | HOP-92 NSCLC 70.4% | NCI-H522 lung 24.3% | A549/ATCC NSCLC 34.9%

COc1ccc(-c2cnc(-c3ccc(Cl)cc3)[nH]2)cc1OC
inactive: NCI-H23 lung 99.2% | NCI-H226 lung 88.3% | NCI-H322M lung 120% | HOP-62 NSCLC 94.3% | NCI-H460 lung 100% | HOP-92 NSCLC 25.8% | NCI-H522 lung 105% | A549/ATCC NSCLC 105% | 786-0 renal 100% | COLO 205 colon 98.7%

COc1ccc2c(CCCCC(c3ccccc3)c3ccccc3)c3[n+](cc2c1OC)CCc1cc2c(cc1-3)OCO2
inactive: NCI-H322M lung 11.1%
active: NCI-H23 lung -66.5% | NCI-H226 lung -55% | HOP-62 NSCLC -42.7% | NCI-H460 lung -83% | HOP-92 NSCLC -72.7% | NCI-H522 lung -57.5% | A549/ATCC NSCLC -22.5% | 786-0 renal -75.8% | COLO 205 colon -77.3%

CO[C@@H](C)Cn1c(=O)n(C)c2cnc3ccc(-c4cncc(C(C)(C)O)c4)cc3c21
active: NCI-H23 lung -2.1% | NCI-H226 lung -12.7% | NCI-H322M lung -15.2% | HOP-62 NSCLC -14.5% | NCI-H460 lung 5.83% | HOP-92 NSCLC -24% | NCI-H522 lung 3.46% | A549/ATCC NSCLC -11.7% | 786-0 renal -11.1% | COLO 205 colon -24.6%

CCCCCc1ccc(C)cc1OC(=O)CCl
inactive: NCI-H23 lung 113% | NCI-H226 lung 104% | NCI-H322M lung 97.3% | HOP-62 NSCLC 109% | NCI-H460 lung 104% | HOP-92 NSCLC 73.6% | NCI-H522 lung 103% | A549/ATCC NSCLC 108% | 786-0 renal 110% | COLO 205 colon 107%

Cc1nc2cc(-c3nn(C(C)C)c4ncnc(N)c34)ccc2o1
active: NCI-H23 lung -0.166% | NCI-H226 lung -20.5% | NCI-H322M lung -23.2% | HOP-62 NSCLC -36.3% | NCI-H460 lung 3.28% | HOP-92 NSCLC -40.4% | NCI-H522 lung -11.5% | A549/ATCC NSCLC -29.2% | 786-0 renal -29.5% | COLO 205 colon -24.9%

CCNCCNc1cc(-c2ccc(Cl)c(Cl)c2)c(C#N)c2nc3ccccc3n12
active: NCI-H23 lung -72.8% | NCI-H226 lung -74.2% | NCI-H322M lung -83.5% | HOP-62 NSCLC -75.6% | NCI-H460 lung -71.2% | HOP-92 NSCLC -85.8% | NCI-H522 lung -78.1% | A549/ATCC NSCLC -87.3% | 786-0 renal -84.8% | COLO 205 colon -83.7%

O=C(Cn1ccnc1)Nc1ccc(-c2nc3ccccc3s2)cc1
inactive: NCI-H23 lung 57.4% | NCI-H226 lung 66.6% | NCI-H322M lung 98.3% | HOP-62 NSCLC 83.8% | NCI-H460 lung 79.8% | HOP-92 NSCLC 75.8% | NCI-H522 lung 74.7% | A549/ATCC NSCLC 70.3% | 786-0 renal 78% | COLO 205 colon 80.8%

COc1cc(OC)c(C(=O)/C=C/c2cc3c(cc2OCc2ccccc2)OC(C)(C)CC3)cc1CC=C(C)C
active: HOP-92 NSCLC -21.7%
inactive: NCI-H23 lung 48.2% | NCI-H226 lung 43.2% | NCI-H322M lung 79.6% | HOP-62 NSCLC 85.2% | NCI-H460 lung 78.6% | NCI-H522 lung 65.2% | A549/ATCC NSCLC 32.9% | 786-0 renal 79.9% | COLO 205 colon 84.7%
